A short description of experiment [1]: NCI Yeast Anticancer Drug Screen. Data for the rad50 strain (AID 155).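 Note: 0% = growth of vehicle-only cultures of the same strain.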 As to conditions: S. cerevisiae rad50 strain growth inhibition, active compounds read high. The method, boiled down: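 Vehicle-treated cultures provide the reference for the growth inhibition reported for compound-exposed, repair-deficient yeast.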
A short description of experiment [2]: NCI Yeast Anticancer Drug Screen. Data for the mec2-1 strain (AID 157). As to conditions: S. cerevisiae mec2-1 strain, active compounds read high. The method, boiled down:
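Test agents were screened against the mec2-1 yeast strain, with defined DNA repair or cell cycle alteration. Growth was scored as inhibition against vehicle-only controls.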

A short description of experiment [3]: NCI Yeast Anticancer Drug Screen. Data for the sgs1 mgt1 strain (AID 161).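 Note: 0% = growth of cultures given vehicle only.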 As to conditions: S. cerevisiae sgs1 mgt1 strain, active compounds read high. The method, boiled down:
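Mutant yeast exposed to compound; growth scored against vehicle-only wells.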

Experiment [4] in a line: NCI Yeast Anticancer Drug Screen. Data for the cln2 rad14 strain (AID 165).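 Note: 0% = growth equal to vehicle treated cultures.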 As to conditions: S. cerevisiae cln2 rad14 strain, active compounds read high. The method in brief: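 Growth of compound-exposed yeast (cln2 rad14 genotype) measured and expressed as inhibition relative to vehicle.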
Experiment [5] in a line: NCI Yeast Anticancer Drug Screen. Data for the bub3 strain (AID 167). As to conditions: S. cerevisiae bub3 mutant strain, active compounds read high. The method in brief: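 Mutant yeast screening strain plus compound; vehicle-treated cultures serve as the 0% inhibition reference.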
A short description of experiment [6]: NCI Yeast Anticancer Drug Screen. Data for the mlh1 rad18 strain (AID 175). As to conditions: S. cerevisiae mlh1 rad18 strain growth inhibition, active compounds read high. The method, boiled down:
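In this whole-cell yeast screen, a strain with altered DNA damage repair is challenged with compound, and its growth is measured against matched vehicle-treated controls.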

[7] abbreviates: at 5.0 µM (retest, dose inferred, filed as 0.5).
[8] abbreviates: at 50.0 µM (retest, dose inferred, filed as 5.0).

Compounds without any hit were thinned out: in the full panel of roughly 79,000, 15% have a hit. Unmarked numbers belong to inactive results. Activity calls are given as the source filed them. Cut-off read from the data, not from the text of the source: active = growth inhibition above about 70%; inactive = the rest.

In the case of `CCOC(=O)NC(NNc1ccc([N+](=O)[O-])cc1[N+](=O)[O-])(C(F)(F)F)C(F)(F)F`, the growth inhibition in experiment [1] (setting [7]) was 1%; in experiment [1] (setting [8]) it was 99% (active); in experiment [1] (at 50.0 µM), 97.3% (active); in experiment [2] (setting [7]) it was -3%; in experiment [2] (setting [8]), 99% (active); in experiment [2] (at 50.0 µM) it was 98.2% (active). For the same molecule, the growth inhibition in experiment [3] (setting [7]) is 6%; in experiment [3] (setting [8]) it was 99% (active); in experiment [3] (at 50.0 µM) it was 98.4% (active); in experiment [4] (setting [7]), 21%; in experiment [4] (setting [8]), 98% (active); in experiment [4] (at 50.0 µM), 98.7% (active). Further, the growth inhibition in experiment [5] (setting [7]) was 19%; in experiment [5] (setting [8]), 97% (active); in experiment [5] (at 50.0 µM), 98% (active); in experiment [6] (setting [7]), 4%; in experiment [6] (setting [8]), 98% (active); in experiment [6] (at 50.0 µM), 98.5% (active).
Turning to `O=C([O-])C[n+]1c(/C=C/c2ccccc2)ccc2ccccc21`, the growth inhibition in experiment [1] (setting [7]) was -2%; in experiment [1] (setting [8]) it was 69%; in experiment [1] (at 50.0 µM), 37.1%; in experiment [2] (setting [7]), -3%; in experiment [2] (setting [8]), 87% (active); in experiment [2] (at 50.0 µM), 5.35%. The growth inhibition in experiment [3] (setting [7]) was -6%; in experiment [3] (setting [8]), 92% (active); in experiment [3] (at 50.0 µM), 28.9%; in experiment [4] (setting [7]), -3%; in experiment [4] (setting [8]) it was 85% (active); in experiment [4] (at 50.0 µM), 13.9%. The growth inhibition in experiment [5] (setting [7]) is 2%; in experiment [5] (setting [8]), 84% (active); in experiment [5] (at 50.0 µM), 6.8%; in experiment [6] (setting [7]), 0%; in experiment [6] (setting [8]) it was 94% (active); in experiment [6] (at 50.0 µM) it was 32.3%.
Consider `CCS(=O)(=O)c1ccc(NC(=O)OC2CCCCCCC2)cc1`, for which the growth inhibition in experiment [1] (setting [7]) was 5%; in experiment [1] (setting [8]), 89% (active); in experiment [1] (at 50.0 µM), 95.8% (active); in experiment [2] (setting [7]) it was 16%; in experiment [2] (setting [8]), 86% (active); in experiment [2] (at 50.0 µM) it was 80.6% (active). Also, the growth inhibition in experiment [3] (setting [7]) was 11%; in experiment [3] (setting [8]), 74% (active); in experiment [3] (at 50.0 µM), 65.5%; in experiment [4] (setting [7]), -50%; in experiment [4] (setting [8]) it was 88% (active); in experiment [4] (at 50.0 µM), 88.8% (active). The growth inhibition in experiment [5] (setting [7]) is 6%; in experiment [5] (setting [8]), -30%; in experiment [5] (at 50.0 µM), 95.2% (active); in experiment [6] (setting [7]), 6%; in experiment [6] (setting [8]) it was 90% (active); in experiment [6] (at 50.0 µM), 91.6% (active).
As to `CC(C)NC(=O)CN1C(=O)NC(C)(c2ccccc2)C1=O` (stereo not given), the growth inhibition in experiment [1] (setting [7]) is -4%; in experiment [1] (setting [8]), -1%; in experiment [1] (at 50.0 µM), 75.5% (active); in experiment [2] (setting [7]), 6%; in experiment [2] (setting [8]), 8%; in experiment [2] (at 50.0 µM), 67%. Moreover, the growth inhibition in experiment [3] (setting [7]) was -4%; in experiment [3] (setting [8]), 11%; in experiment [3] (at 50.0 µM) it was 53.5%; in experiment [4] (setting [7]), 2%; in experiment [4] (setting [8]), -3%; in experiment [4] (at 50.0 µM), 90.8% (active). Moreover, the growth inhibition is -3% in experiment [5] (setting [7]); 1% in experiment [5] (setting [8]); 79.2% (active) in experiment [5] (at 50.0 µM); 11% in experiment [6] (setting [7]); 13% in experiment [6] (setting [8]); 70.3% (active) in experiment [6] (at 50.0 µM).
On to `Cc1cc2nc3ccc(N(C)C)cc3nc2cc1N`, for which the growth inhibition in experiment [1] (setting [7]) was 42%; in experiment [1] (setting [8]), 94% (active); in experiment [1] (at 50.0 µM) it was 51.6%; in experiment [2] (setting [7]), 20%; in experiment [2] (setting [8]), 89% (active); in experiment [2] (at 50.0 µM), 93.8% (active). For the same molecule, the growth inhibition is 42% in experiment [3] (setting [7]); 94% (active) in experiment [3] (setting [8]); 45.9% in experiment [3] (at 50.0 µM); 29% in experiment [4] (setting [7]); 80% (active) in experiment [4] (setting [8]); 82.2% (active) in experiment [4] (at 50.0 µM). Also, the growth inhibition is 19% in experiment [5] (setting [7]); 90% (active) in experiment [5] (setting [8]); 94.9% (active) in experiment [5] (at 50.0 µM); 42% in experiment [6] (setting [7]); 92% (active) in experiment [6] (setting [8]); 92% (active) in experiment [6] (at 50.0 µM).
Take `c1ccc2c(c1)ccc1ncccc12`: the growth inhibition is 8% in experiment [1] (setting [7]); 70% (active) in experiment [1] (setting [8]); 81.8% (active) in experiment [1] (at 50.0 µM); 3% in experiment [2] (setting [7]); 23% in experiment [2] (setting [8]); 3.15% in experiment [2] (at 50.0 µM). Further, the growth inhibition is 0% in experiment [3] (setting [7]); 38% in experiment [3] (setting [8]); 47.6% in experiment [3] (at 50.0 µM); 2% in experiment [4] (setting [7]); 10% in experiment [4] (setting [8]); -12.2% in experiment [4] (at 50.0 µM). In addition, the growth inhibition in experiment [5] (setting [7]) is 6%; in experiment [5] (setting [8]) it was 62%; in experiment [5] (at 50.0 µM), 46.9%; in experiment [6] (setting [7]), 6%; in experiment [6] (setting [8]), 43%; in experiment [6] (at 50.0 µM), 64.8%.
In the case of `CC1C(C(=O)O)CC([N+](=O)[O-])C(Cl)C1[N+](=O)[O-]` (stereo not given), the growth inhibition is 13% in experiment [1] (setting [7]); 60% in experiment [1] (setting [8]); 20.9% in experiment [1] (at 50.0 µM); -1% in experiment [2] (setting [7]); 83% (active) in experiment [2] (setting [8]); 87.4% (active) in experiment [2] (at 50.0 µM). The growth inhibition in experiment [3] (setting [7]) was -5%; in experiment [3] (setting [8]) it was 26%; in experiment [3] (at 50.0 µM), 82.1% (active); in experiment [4] (setting [7]), 15%; in experiment [4] (setting [8]) it was 44%; in experiment [4] (at 50.0 µM) it was 35.4%. Further, the growth inhibition in experiment [5] (setting [7]) is 11%; in experiment [5] (setting [8]), 88% (active); in experiment [5] (at 50.0 µM), 74.7% (active); in experiment [6] (setting [7]), 9%; in experiment [6] (setting [8]), 93% (active); in experiment [6] (at 50.0 µM), 54.6%.
Take `CCCCCCCCCN1CCNC1=S`: the growth inhibition was -5% in experiment [1] (setting [7]); 63% in experiment [1] (setting [8]); 38.9% in experiment [1] (at 50.0 µM); -7% in experiment [2] (setting [7]); 30% in experiment [2] (setting [8]); -10.4% in experiment [2] (at 50.0 µM). Further, the growth inhibition is 6% in experiment [3] (setting [7]); 60% in experiment [3] (setting [8]); 71% (active) in experiment [3] (at 50.0 µM); -18% in experiment [4] (setting [7]); 40% in experiment [4] (setting [8]); 0.9% in experiment [4] (at 50.0 µM). Moreover, the growth inhibition in experiment [5] (setting [7]) is 34%; in experiment [5] (setting [8]), 80% (active); in experiment [5] (at 50.0 µM), 54.3%; in experiment [6] (setting [7]), 0%; in experiment [6] (setting [8]) it was 61%; in experiment [6] (at 50.0 µM) it was 49.5%.
Take `O=C(Nc1ccc([N+](=O)[O-])cc1[N+](=O)[O-])C(=O)C(C(=O)c1ccc(Cl)c(Cl)c1)C1OC(=O)c2ccccc21` (stereo not given): the growth inhibition in experiment [1] (setting [7]) is 27%; in experiment [1] (setting [8]) it was 27%; in experiment [1] (at 50.0 µM) it was 67%; in experiment [2] (setting [7]) it was 25%; in experiment [2] (setting [8]) it was 25%; in experiment [2] (at 50.0 µM), 40.9%. Besides, the growth inhibition is 22% in experiment [3] (setting [7]); 22% in experiment [3] (setting [8]); 61.8% in experiment [3] (at 50.0 µM); 30% in experiment [4] (setting [7]); 30% in experiment [4] (setting [8]); 72.3% (active) in experiment [4] (at 50.0 µM). Also, the growth inhibition in experiment [5] (setting [7]) was 31%; in experiment [5] (setting [8]), 31%; in experiment [5] (at 50.0 µM), 53.5%; in experiment [6] (setting [7]), 16%; in experiment [6] (setting [8]), 16%; in experiment [6] (at 50.0 µM), 39.6%.
With `Cc1ccc(N2C(=O)CCSC2=S)cc1C`, the growth inhibition in experiment [1] (setting [7]) is -1%; in experiment [1] (setting [8]), 87% (active); in experiment [1] (at 50.0 µM), 97.2% (active); in experiment [2] (setting [7]) it was 0%; in experiment [2] (setting [8]), 35%; in experiment [2] (at 50.0 µM), 80.5% (active). For the same molecule, the growth inhibition was 4% in experiment [3] (setting [7]); 96% (active) in experiment [3] (setting [8]); 98.3% (active) in experiment [3] (at 50.0 µM); -2% in experiment [4] (setting [7]); 32% in experiment [4] (setting [8]); 38.9% in experiment [4] (at 50.0 µM). Further, the growth inhibition in experiment [5] (setting [7]) is -5%; in experiment [5] (setting [8]), 77% (active); in experiment [5] (at 50.0 µM) it was 68.7%; in experiment [6] (setting [7]) it was -2%; in experiment [6] (setting [8]), 98% (active); in experiment [6] (at 50.0 µM), 95.4% (active).

The values above are taken from PubChem BioAssay (NCI).
